Laboratory results from PubChem BioAssay (NCI).
This is part of a sample that, as a whole, favours compounds with a hit. Of some 79,000 tested, about 15% had one in any assay. Activity calls are given as the source filed them. No stated cut-off is given here; in the data, active means growth inhibition above about 70%; inactive means the rest.

What was measured:
[1] = NCI Yeast Anticancer Drug Screen. Data for the rad52 strain (AID 147);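 further: 0% = growth of vehicle-treated control cultures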; details: S. cerevisiae rad52 mutant growth inhibition, active compounds read high
Procedure, shortened: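 Here a repair-compromised yeast strain receives each compound; its growth is then quantified and normalised to vehicle-only controls.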

[2] = NCI Yeast Anticancer Drug Screen. Data for the wt1 strain (AID 149);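 further: 0% = growth of vehicle-treated wt1 cultures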; details: S. cerevisiae wt1 strain (SPY 50644) growth inhibition, active compounds read high
Procedure, shortened: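 wt1 yeast, compound-treated; % growth inhibition vs vehicle control.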

[3] = NCI Yeast Anticancer Drug Screen. Data for the rad50EPP+ strain (AID 151);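 further: 0% = growth of vehicle-treated control cultures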; details: S. cerevisiae rad50 mutant strain, active compounds read high
Procedure, shortened: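 Read-out is yeast growth inhibition relative to vehicle; cells used were the rad50EPP+ strain.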

[4] = NCI Yeast Anticancer Drug Screen. Data for the mgt1 strain (AID 153); details: S. cerevisiae mgt1 mutant growth inhibition, active compounds read high
Procedure, shortened: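 Measured: inhibition of mgt1 yeast growth by compound, normalized to vehicle-treated cultures.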

[5] = NCI Yeast Anticancer Drug Screen. Data for the rad50 strain (AID 155);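 further: 0% = growth of vehicle-only cultures of the same strain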; details: S. cerevisiae rad50 strain growth inhibition, active compounds read high
Procedure, shortened: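 Genetically altered yeast (DNA repair pathway); compound treatment; growth inhibition vs vehicle ctrl.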

[6] = NCI Yeast Anticancer Drug Screen. Data for the mec2-1 strain (AID 157); details: S. cerevisiae mec2-1 strain, active compounds read high
Procedure, shortened: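 Using mec2-1 yeast: add compound, measure growth, express inhibition versus vehicle-treated cultures.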

[7] = NCI Yeast Anticancer Drug Screen. Data for the rad14 strain (AID 159);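 further: 0% = growth of vehicle-treated control cultures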; details: S. cerevisiae rad14 strain growth inhibition, active compounds read high
Procedure, shortened: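 Test compounds were applied to a repair-deficient yeast strain. Its growth was then compared with that of cultures given vehicle alone, and inhibition was expressed relative to those controls.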

[8] = NCI Yeast Anticancer Drug Screen. Data for the sgs1 mgt1 strain (AID 161);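 further: 0% = growth of cultures given vehicle only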; details: S. cerevisiae sgs1 mgt1 strain, active compounds read high
Procedure, shortened: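 Yeast cells carrying a defined DNA-repair defect were exposed to test compounds. Growth inhibition was measured relative to vehicle-treated controls.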

[9] = NCI Yeast Anticancer Drug Screen. Data for the CLN2oe strain (AID 163);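 further: 0% = growth of vehicle-only control cultures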; details: S. cerevisiae CLN2oe strain, active compounds read high
Procedure, shortened: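 Whole-cell yeast growth assay. A strain engineered for altered cell-cycle control received compound, and inhibition relative to vehicle-treated cultures was recorded.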

[10] = NCI Yeast Anticancer Drug Screen. Data for the cln2 rad14 strain (AID 165);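 further: 0% = growth equal to vehicle treated cultures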; details: S. cerevisiae cln2 rad14 strain, active compounds read high
Procedure, shortened: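 Yeast strain cln2 rad14, bearing defects in cell cycle control and DNA repair, serves as the test system; values reflect growth inhibition compared with vehicle.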

[11] = NCI Yeast Anticancer Drug Screen. Data for the bub3 strain (AID 167); details: S. cerevisiae bub3 mutant strain, active compounds read high
Procedure, shortened: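 Yeast carrying a defined mutation is treated with each compound, and growth is compared with that of vehicle-exposed cells to give inhibition.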

[12] = NCI Yeast Anticancer Drug Screen. Data for the wt2 strain (AID 169);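 further: 0% = growth of vehicle-treated yeast cultures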; details: S. cerevisiae wt2 strain growth inhibition, active compounds read high
Procedure, shortened: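 Treated yeast vs. vehicle-treated yeast: growth inhibition determined.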

[13] = NCI Yeast Anticancer Drug Screen. Data for the mlh1 strain (AID 171);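 further: 0% = growth of vehicle-treated control cultures of the same strain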; details: S. cerevisiae mlh1 strain growth inhibition, active compounds read high
Procedure, shortened: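 A yeast strain with a defined genetic lesion serves as the test organism. Cultures receive compound or vehicle, and growth is measured.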

[14] = NCI Yeast Anticancer Drug Screen. Data for the sgs1 strain (AID 173);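 further: 0% = growth of vehicle-only control cultures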; details: S. cerevisiae sgs1 mutant, active compounds read high
Procedure, shortened: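 A genetically defined yeast mutant is incubated with the test compound, and its growth is compared to that of the same strain given vehicle.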

[15] = NCI Yeast Anticancer Drug Screen. Data for the mlh1 rad18 strain (AID 175); details: S. cerevisiae mlh1 rad18 strain growth inhibition, active compounds read high
Procedure, shortened: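 Steps: expose repair-defective yeast to compound; measure growth; express inhibition against vehicle-treated controls.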

[16] = at 5.0 µM (retest, dose inferred, filed as 0.5)
[17] = at 50.0 µM (retest, dose inferred, filed as 5.0)

Measured: growth inhibition

NNC(=O)CCc1ccc2ccc3ccccc3c2c1
inactive: [1]; at 1.2 µM -1% | [1]; at 3.7 µM -3% | [1]; at 11.0 µM 1% | [1]; at 33.0 µM 13% | [1]; at 100.0 µM 52% | [2]; at 1.2 µM 1% | [2]; at 3.7 µM 3% | [2]; at 11.0 µM 3% | [2]; at 33.0 µM 3% | [2]; at 100.0 µM 18% | [3]; at 1.2 µM 2% | [3]; at 3.7 µM 4% | [3]; at 11.0 µM 15% | [3]; at 33.0 µM 34% | [3]; at 100.0 µM 58% | [4]; at 1.2 µM -2% | [4]; at 3.7 µM -3% | [4]; at 11.0 µM -5% | [4]; at 33.0 µM -4% | [4]; at 100.0 µM 23% | [5]; at 1.2 µM 0% | [5]; at 3.7 µM -4% | [5]; [16] -13% | [5]; at 11.0 µM 9% | [5]; at 33.0 µM 7% | [5]; [17] 7% | [5]; at 50.0 µM 28.1% | [5]; at 100.0 µM 58% | [6]; at 1.2 µM -1% | [6]; at 3.7 µM -1% | [6]; [16] -1% | [6]; at 11.0 µM 0% | [6]; at 33.0 µM 2% | [6]; [17] 2% | [6]; at 50.0 µM -10.2% | [6]; at 100.0 µM 50% | [7]; at 1.2 µM -4% | [7]; at 3.7 µM -2% | [7]; at 11.0 µM -3% | [7]; at 33.0 µM -4% | [7]; at 100.0 µM 40% | [8]; [16] -6% | [8]; [17] -14% | [8]; at 50.0 µM 20.1% | [9]; at 1.2 µM -10% | [9]; at 3.7 µM -15% | [9]; at 11.0 µM -17% | [9]; at 33.0 µM -3% | [9]; at 100.0 µM 60% | [10]; [16] -28% | [10]; [17] -15% | [10]; at 50.0 µM 24.6% | [11]; at 1.2 µM -8% | [11]; at 3.7 µM -4% | [11]; [16] -11% | [11]; at 11.0 µM -33% | [11]; at 33.0 µM 19% | [11]; [17] 54% | [11]; at 50.0 µM 37.2% | [11]; at 100.0 µM 58% | [12]; at 1.2 µM -1% | [12]; at 3.7 µM -1% | [12]; at 11.0 µM 2% | [12]; at 33.0 µM 6% | [12]; at 100.0 µM 32% | [13]; at 1.2 µM 6% | [13]; at 3.7 µM 3% | [13]; at 11.0 µM 5% | [13]; at 33.0 µM 9% | [13]; at 100.0 µM 48% | [14]; at 1.2 µM 6% | [14]; at 3.7 µM 8% | [14]; at 11.0 µM 17% | [14]; at 33.0 µM 22% | [14]; at 100.0 µM 52% | [15]; [16] -10% | [15]; [17] 22%
active: [15]; at 50.0 µM 71.3%
